From PubChem BioAssay (NCI)
Compounds without any hit were thinned out: in the full panel of roughly 83,000, 20% have a hit.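 Method: cells in 96-well plates; compound added at one concentration; 48 h incubation; percent growth measured; values under 10 scored active.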 Calls of active or inactive are those of the source.

Tests used:
Experiment in all cases: NCI-60 one-dose screen, 48 h (100 = growth as untreated, 0 = no growth, -100 = all killed)
Conditions in all cases: 10 µM
[1] = system: SK-MEL-2 melanoma
[2] = system: EKVX NSCLC
[3] = system: SN12C renal
[4] = system: UO-31 renal
[5] = system: TK-10 renal
[6] = system: ACHN renal
[7] = system: CAKI-1 renal
[8] = system: CCRF-CEM leukemia
[9] = system: MOLT-4 leukemia
[10] = system: SR leukemia
[11] = system: OVCAR-8 ovarian
[12] = system: OVCAR-5 ovarian
[13] = system: OVCAR-4 ovarian
[14] = system: SK-OV-3 ovarian
[15] = system: IGROV1 ovarian
[16] = system: OVCAR-3 ovarian
[17] = system: HS 578T breast
[18] = system: NCI/ADR-RES ovarian
[19] = system: RPMI-8226 leukemia
[20] = system: A498 renal

Measured: growth

Cc1cc(NC(=O)c2ccc(C)c(Nc3nccc(-c4cccnc4)n3)c2)cc(-n2cnc(C)c2)c1
active: [2] -56.9% | [4] -55% | [5] -20.5% | [6] -13.7% | [7] -80.2% | [10] -22.3% | [13] -28.7% | [16] -7.87% | [17] 5.73%
inactive: [1] 83.5% | [3] 27.5% | [8] 38.1% | [9] 14.3% | [11] 61.3% | [12] 46% | [14] 27.6% | [15] 32.3% | [18] 59.1%

O=C(CCCNC(=O)c1nc(-c2ccccc2)n(-c2ccccc2)n1)NO
inactive: [1] 97.9% | [2] 96.8% | [3] 101% | [4] 94.5% | [5] 85.9% | [6] 114% | [7] 98% | [9] 101% | [10] 106% | [11] 96.9% | [13] 118% | [14] 97% | [15] 101% | [16] 108% | [17] 105% | [18] 109%

N#Cc1c(-c2ccc(Cl)cc2)cc(-c2cc(O)ccc2O)nc1N
active: [3] -2.03% | [6] 8.35% | [11] 1.52% | [15] 7.29% | [16] -17.2%
inactive: [1] 31.2% | [2] 42.9% | [4] 59% | [5] 79.6% | [7] 82.8% | [9] 11.3% | [10] 21.7% | [12] 86.6% | [13] 22.9% | [14] 45.2% | [17] 27.6% | [18] 65.3%

Nc1ccccc1NC(=O)c1ccc(CCCC(=O)Nc2ccc(C3CC3N)cc2)cc1 (stereo not given)
inactive: [2] 53.5% | [3] 43.8% | [4] 62.8% | [6] 52% | [7] 96.2% | [9] 22.6% | [10] 31.5% | [11] 17.3% | [12] 33.1% | [13] 49.7% | [14] 32.4% | [15] 44.3% | [16] 25.4% | [17] 36.7% | [18] 98.6%
active: [1] -4.46% | [5] 8.6%

CCOC(=O)c1sc2ncnc(Nc3ccc(NC(=O)Nc4ccc(Cl)cc4)cc3)c2c1C
inactive: [1] 87.2% | [2] 74.4% | [3] 60.5% | [4] 54.9% | [5] 89.4% | [6] 64.4% | [7] 83.9% | [9] 66.3% | [10] 44.3% | [11] 38.7% | [12] 99.2% | [13] 53.4% | [14] 74.6% | [15] 92.3% | [16] 62.9% | [17] 41.4% | [18] 37.2%

Cc1c2cnccc2c(C)c2c1oc1ccccc12
active: [9] 3.5%
inactive: [1] 112% | [2] 38.3% | [3] 69.1% | [4] 40.4% | [5] 48.4% | [6] 58.6% | [7] 66% | [8] 62.8% | [10] 21.2% | [11] 71.1% | [12] 82.4% | [13] 98.9% | [14] 71.2% | [15] 78.8% | [16] 98.1% | [17] 53.7% | [18] 73.7%

O=S(=O)(NCCCNc1nccc(-c2cn(-c3ccccc3)nc2-c2ccc(Cl)c(O)c2)n1)c1ccccc1
inactive: [1] 65.5% | [2] 55.2% | [3] 67.2% | [4] 45.9% | [5] 76.9% | [6] 66.1% | [7] 90.4% | [9] 43.1% | [10] 42% | [11] 59.5% | [12] 118% | [13] 71.1% | [14] 83.8% | [15] 73.5% | [16] 66.8% | [18] 33.3%

CCC(c1ccc(OC)cc1)C(CC)c1ccc(O)c(CN2CCN(C)CC2)c1 (stereo not given)
active: [10] 4.26% | [19] -21.6%
inactive: [1] 62.2% | [2] 44.3% | [3] 55.1% | [4] 37.3% | [5] 72.2% | [6] 69% | [7] 41.1% | [9] 57.4% | [11] 67% | [12] 80.4% | [13] 60.2% | [14] 78.7% | [15] 68.5% | [16] 79.8% | [17] 61.4% | [18] 60.3%

O=C1c2ccccc2-c2c1c1cccnc1c(=O)n2C[C@H](O)CO
inactive: [1] 101% | [2] 79.3% | [3] 35.6% | [4] 49.9% | [5] 84.7% | [6] 27.6% | [7] 65.5% | [11] 58.7% | [12] 104% | [13] 92.5% | [14] 60.3% | [15] 50.4% | [16] 79.6% | [17] 85.1% | [18] 88.1%
active: [9] 9.69%

c1cnc2[nH]cc(-c3nc(-c4ccsc4)cs3)c2c1
inactive: [1] 102% | [2] 42.6% | [3] 92% | [4] 62.7% | [5] 138% | [6] 85.3% | [7] 96.3% | [9] 79.6% | [10] 87.7% | [11] 96.9% | [12] 111% | [13] 93% | [14] 92.8% | [15] 70.8% | [16] 84.2% | [17] 87.5% | [18] 101%

Clc1nc2ccccc2cc1Cn1nnc(Cc2ccccc2)n1
inactive: [1] 58.8% | [2] 36.1% | [3] 70.3% | [5] 60.9% | [6] 52.2% | [7] 40.5% | [9] 43.1% | [11] 71.6% | [13] 29.7% | [14] 57.4% | [15] 50.9% | [16] 59.5% | [17] 76.6% | [18] 52.1%
active: [4] -81%

C/C(=C/CCC(C)[C@@H]1CC[C@]2(C)C3=C(CC[C@@]12C)[C@@]1(C)CCC(=O)C(C)(C)[C@@H]1CC3)C(=O)O (stereo not given in full)
active: [1] -52.1% | [2] -76.5% | [3] -77.5% | [4] -95.5% | [5] -86.1% | [6] -93.5% | [7] -92.8% | [9] -35.3% | [10] -27.8% | [11] -21.9% | [12] -75.6% | [13] -70.2% | [14] -97.5% | [15] -87% | [16] -96% | [17] -37.3% | [18] -52.8%

COc1cc2c3c(n([C@@H]4CCOC4)c(=O)c2cc1OC)-c1cc2c(cc1C3=O)OCO2
active: [4] 5.77% | [6] 0.739%
inactive: [1] 94% | [2] 64.2% | [3] 18.3% | [5] 99.7% | [7] 23.2% | [9] 20.4% | [10] 15.1% | [11] 36.7% | [12] 77% | [13] 72.2% | [14] 24.7% | [15] 67.8% | [16] 52.3% | [17] 109% | [18] 30.1%

COc1ccc(-c2nn(-c3cccc(Cl)c3)cc2-c2c(C#N)c(=O)n3[nH]c(-c4ccccc4)nc3c2C#N)cc1
inactive: [1] 88.6% | [2] 35.9% | [3] 104% | [4] 82.5% | [5] 123% | [6] 101% | [7] 62.9% | [8] 74.4% | [9] 61.6% | [10] 71.2% | [11] 110% | [12] 106% | [13] 97.3% | [14] 102% | [15] 108% | [16] 109% | [17] 101% | [18] 93%

COc1cc2c3c(n([C@H]4CCOC4)c(=O)c2cc1OC)-c1cc2c(cc1C3=O)OCO2
inactive: [1] 99.8% | [2] 60% | [3] 22.9% | [4] 10.6% | [5] 90% | [7] 33.5% | [9] 17.2% | [10] 13.6% | [11] 35.2% | [12] 71.6% | [13] 70.9% | [14] 24.6% | [15] 62% | [16] 46.9% | [18] 27.5%
active: [6] 0.59%

Cc1c2c[n+](C(C)C)ccc2c(C)c2c1[nH]c1ccccc12
inactive: [1] 12.3% | [2] 29.4% | [4] 72.1% | [5] 54% | [6] 85.7% | [7] 96% | [9] 14.8% | [10] 20.8% | [11] 15.9% | [12] 55.7% | [13] 13.8% | [15] 41.2% | [17] 22.8% | [18] 97.9%
active: [3] -11.8% | [14] -1.05% | [16] 9.41%

COc1cc2c3c(n(C4CCNCC4)c(=O)c2cc1OC)-c1cc2c(cc1C3=O)OCO2
active: [2] -68.4% | [3] -69% | [4] -70.2% | [6] -81.7% | [9] -27.1% | [10] -24.4% | [11] -43.1% | [12] -66.8% | [13] -23.4% | [14] -42.2% | [15] -57.1% | [16] -88.9% | [17] -48.5% | [18] -39.8%
inactive: [1] 76.4% | [5] 76% | [7] 21.4%

O=C(CCCCC(=O)Oc1c(Cl)cc(Cl)cc1[N+](=O)[O-])Oc1c(Cl)cc(Cl)cc1[N+](=O)[O-]
inactive: [1] 93.6% | [2] 93.2% | [3] 105% | [4] 87.1% | [5] 91.3% | [6] 105% | [20] 114% | [8] 73.6% | [9] 78.1% | [10] 85.4% | [19] 92.9% | [11] 106% | [12] 109% | [13] 104% | [14] 103% | [15] 101% | [16] 105% | [17] 105%
